The text below walks through data of PubChem BioAssay (Tox21).

Structures are written as SMILES. Values joined by “and” are separate entries in the source; they are usually repeats but may differ in a detail not shown here. Identical values can stand only once. Inconclusive results are not listed. Active and inactive are the calls of the source. Unless noted, the call rests on the fitted dose curve; in most records, active means well fitted curve in the direction sought with a large enough effect in the repeat runs; inconclusive means weak or mixed curves; inactive means no such curve, though single readings can be large; an effect the other way counts as inactive or inconclusive.

The nature of assay [1]: A CellTox Green Cytotoxicity Assay to monitor cytotoxicity in HEK293 cells - 32 hour (AID 1224881). Further: nearly all actives have a fitted effect of over 40% in size. An outline of the steps:
(§1)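 Fluorescence from a DNA-binding dye excluded by viable cells was measured repeatedly in the same HEK293 wells (600 cells/well) during continuous compound exposure at 37 C. Each assay gives one read point: 0, 8, 16, 24, 32 or 40 h.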

Assay [2] in a line: A CellTox Green Cytotoxicity Assay to monitor cytotoxicity in HepG2 cells - 0 hour (AID 1224882). Further: nearly all actives have a fitted effect of over 35% in size. The method in brief:
(§2)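 Real-time cytotoxicity: fluorescence of a cell-impermeant cyanine dye binding DNA of dead HepG2 cells, measured repeatedly (0–40 h) during compound exposure at 37 C. Cells seeded 600/well with reagent, dosed after 5 h.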

Assay [3] is described as follows: A CellTox Green Cytotoxicity Assay to monitor cytotoxicity in HepG2 cells - 32 hour (AID 1224883). Further: nearly all actives have a fitted effect of over 50% in size. An outline of the steps: as §2
Assay [4] in a line: qHTS RealTime-Glo MT Cell Viability Assay in HEK293 cells - 8 hour (AID 1224887). Further: top concentration of the series differs between compounds; nearly all actives have a fitted effect of over 50% in size. An outline of the steps: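 Luminescence, which tracks viable cell number through reduction of the prosubstrate to a NanoLuc substrate, was read over continuous 37 C culture. Cells (600/well) were premixed with reagent and rested 5 h before 23 nL of compound in DMSO was pinned.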
On the technique in general: qHTS replaces the single test concentration by a dilution series.

A short description of assay [5]: A CellTox Green Cytotoxicity Assay to monitor cytotoxicity in HEK293 cells - 16 hour (AID 1224888). Further: nearly all actives have a fitted effect of over 35% in size. The method in brief: as §1
The nature of assay [6]: qHTS RealTime-Glo MT Cell Viability Assay in HepG2 cells - 0 hour (AID 1224889). Further: nearly all actives have a fitted effect of over 50% in size. An outline of the steps:
(§3)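 Luminescence read-out: viable HepG2 cells reduce a prosubstrate to a NanoLuc substrate, giving a signal proportional to live cell number. Reads taken at 0, 8, 16, 24, 32 and 40 h of compound exposure at 37 C.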

Assay [7] in a line: A CellTox Green Cytotoxicity Assay to monitor cytotoxicity in HepG2 cells - 8 hour (AID 1224890). Further: nearly all actives have a fitted effect of over 45% in size. An outline of the steps:
as §2

Assay [8] can be described thus: qHTS assay to identify small molecule antagonists of the estrogen receptor alpha (ER-alpha) signaling pathway using the BG1 cell line in the presence of 0.1 nM 17-beta-estradiol - cell viability counter screen (AID 1259241). Further: nearly all actives have a fitted effect of over 40% in size. Further: potency means the concentration at half of the fitted maximal effect. The method in brief: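 Following 5 days in phenol red-free medium with charcoal-stripped serum, VM7Luc4E2 cells received test compounds alongside 0.1 nM 17beta-estradiol (final) at 37C for 22 hr. Live cells were then quantified via protease-substrate fluorescence.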

Assay [9] in a line: qHTS assay to identify small molecule antagonists of the androgen receptor (AR) signaling pathway using the MDA cell line in the presence of 0.5 nM R1881 - cell viability counter screen (AID 1259242). Further: nearly all actives have a fitted effect of over 45% in size. Further: potency means the concentration at half of the fitted maximal effect. An outline of the steps:
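Live-cell protease activity was measured by CellTiter-Fluor fluorescence after 30 min. Before that, MDA-kb2 MMTV-luciferase cells had 16 hr at 37C without CO2, exposed to test compounds and 0.5 nM R1881 final.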

Assay [10] addresses Androgen receptor (Homo sapiens) (UniProt P10275). The experiment in a line: qHTS assay to identify small molecule antagonists of the androgen receptor (AR) signaling pathway using the MDA cell line in the presence of 0.5 nM R1881 (AID 1259243). Further: nearly all actives have a fitted effect of over 50% in size. An outline of the steps:
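Luminescent reporter readout (ONE-Glo, 30 min, room temperature) after 16 hr co-treatment of MDA-kb2 cells with test compounds and 0.5 nM R1881 final, at 37C without CO2. The MMTV-driven luciferase responds to both AR and GR.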

Assay [11] deals with Estrogen receptor (Homo sapiens) (UniProt P03372). The experiment in a line: qHTS assay to identify small molecule antagonists of the estrogen receptor alpha (ER-alpha) signaling pathway using the BG1 cell line in the presence of 0.1 nM 17-beta-estradiol (AID 1259244). Further: nearly all actives have a fitted effect of over 50% in size. The method in brief: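 Luciferase luminescence (ONE-Glo, 30 min at room temperature) was read after 22 hr at 37C exposure to compounds plus 17beta-estradiol at 0.1 nM final. Cells were VM7Luc4E2 with endogenous ER-alpha and an ERE-driven luciferase, pre-cultured 5 days in hormone-depleted medium.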

A short description of assay [12]: qHTS assay to identify small molecule phospholipidosis (PLD) inducers (AID 1259344; active means well fitted curve in the direction sought with a large enough effect; an effect the other way counts as inactive or inconclusive). The method in brief: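 Cells (HepG2, 900 per well) attach for 4 h, receive LipidTOX Red and compound together, incubate 24 h at 37 C, are fixed 30 min with paraformaldehyde/Hoechst, then imaged at one site per well.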
Assay [13] is described as follows: qHTS assay to identify small molecule HDAC inhibitors (AID 1259364). Further: top concentration of the series differs between compounds; nearly all actives have a fitted effect of over 45% in size. The method in brief:
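Luminescence read after 30 min room-temperature HDAC-Glo incubation measures cellular class I/II HDAC activity. Compounds were applied for 2 hr at 37 C to HCT-116 wild-type cells seeded the day before.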

Assay [14] can be described thus: qHTS assay to identify small molecule HDAC inhibitors - cell viability counter screen (AID 1259365). The method in brief: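 HCT-116 wild-type, overnight attachment; 2hr drug exposure, 37C; CellTiter-Glo luminescent ATP readout after 30min RT.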
Assay [15] in a line: qHTS assay to identify small molecule agonists of the sonic hedgehog signaling (Shh) pathway - cell viability counter screen (AID 1259366). Further: nearly all actives have a fitted effect of over 50% in size. Further: potency means the concentration at half of the fitted maximal effect. An outline of the steps:
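Compounds in DMSO were pin-transferred onto 3T3 Gli1-Luc cells that had settled 4hr; plates then stood 24hr at 37C and 5% CO2. One hour before the end, CellTiter-Fluor was added and fluorescence recorded.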

A short description of assay [16]: qHTS assay to identify small molecule antagonists of the sonic hedgehog signaling (Shh) pathway - cell viability counter screen (AID 1259367). Further: nearly all actives have a fitted effect of over 55% in size. Further: potency means the concentration at half of the fitted maximal effect. An outline of the steps: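 Cytotoxicity was assessed in parallel with Shh reporter activity by measuring live-cell protease fluorescence (CellTiter-Fluor) in NIH/3T3 cells stably carrying Gli1-Luc, treated with compound under conditioned medium stimulation for 23 hr plus 1 hr reagent incubation.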

A short description of assay [17]: qHTS assay to identify small molecule agonists of the sonic hedgehog signaling (Shh) pathway (AID 1259368; calls by dose curve;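 further: NIH/3T3-derived 3T3Gli1-Luc cells carrying a stable Gli1-driven firefly luciferase reporter; series mostly up to about 92 µM; nearly all actives have a fitted effect of over 15% in size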). The method in brief: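 Luminescence was read after 30 min at room temperature with luciferase reagent. Before that, 3T3Gli1-Luc cells (NIH/3T3 clone, stable Gli1-Luc reporter; 2,000/well) were exposed to compounds for 24 hr at 37C, 5% CO2, compounds being added 4 hr post-plating.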

Assay [18] is described as follows: qHTS RealTime-Glo MT Cell Viability Assay in HepG2 cells - 16 hour (AID 1224885). Further: nearly all actives have a fitted effect of over 50% in size. The method in brief:
as §3

A short description of assay [19]: qHTS RealTime-Glo MT Cell Viability Assay in HEK293 cells - 24 hour (AID 1224886). Further: nearly all actives have a fitted effect of over 50% in size. Further: potency means the concentration at half of the fitted maximal effect. The method in brief: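 Nonlytic real-time viability readout: viable cells convert prosubstrate to NanoLuc substrate, giving luminescence proportional to live cell number. HEK293, 600 cells/well, compound added after 5 h, continuous culture at 37 C.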

Sequence of Estrogen receptor (Homo sapiens) (P03372 whole entry, looked up): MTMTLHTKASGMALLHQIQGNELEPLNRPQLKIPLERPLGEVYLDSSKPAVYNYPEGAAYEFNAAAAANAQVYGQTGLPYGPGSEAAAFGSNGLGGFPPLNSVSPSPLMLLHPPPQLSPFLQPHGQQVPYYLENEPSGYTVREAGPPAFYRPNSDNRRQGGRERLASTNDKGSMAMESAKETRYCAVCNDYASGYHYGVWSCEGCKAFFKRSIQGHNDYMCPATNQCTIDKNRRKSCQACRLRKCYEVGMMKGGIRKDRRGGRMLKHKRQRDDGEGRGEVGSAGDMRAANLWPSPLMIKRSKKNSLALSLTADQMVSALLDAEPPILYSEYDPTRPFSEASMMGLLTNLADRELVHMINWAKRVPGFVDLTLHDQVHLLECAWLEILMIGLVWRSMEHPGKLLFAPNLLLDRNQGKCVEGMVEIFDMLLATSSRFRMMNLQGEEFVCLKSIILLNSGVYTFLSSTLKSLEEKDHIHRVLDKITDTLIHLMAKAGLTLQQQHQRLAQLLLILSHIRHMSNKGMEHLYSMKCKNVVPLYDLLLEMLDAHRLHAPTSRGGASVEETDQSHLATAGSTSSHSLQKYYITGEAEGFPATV
Sequence of Androgen receptor (Homo sapiens) (P10275 whole entry, looked up): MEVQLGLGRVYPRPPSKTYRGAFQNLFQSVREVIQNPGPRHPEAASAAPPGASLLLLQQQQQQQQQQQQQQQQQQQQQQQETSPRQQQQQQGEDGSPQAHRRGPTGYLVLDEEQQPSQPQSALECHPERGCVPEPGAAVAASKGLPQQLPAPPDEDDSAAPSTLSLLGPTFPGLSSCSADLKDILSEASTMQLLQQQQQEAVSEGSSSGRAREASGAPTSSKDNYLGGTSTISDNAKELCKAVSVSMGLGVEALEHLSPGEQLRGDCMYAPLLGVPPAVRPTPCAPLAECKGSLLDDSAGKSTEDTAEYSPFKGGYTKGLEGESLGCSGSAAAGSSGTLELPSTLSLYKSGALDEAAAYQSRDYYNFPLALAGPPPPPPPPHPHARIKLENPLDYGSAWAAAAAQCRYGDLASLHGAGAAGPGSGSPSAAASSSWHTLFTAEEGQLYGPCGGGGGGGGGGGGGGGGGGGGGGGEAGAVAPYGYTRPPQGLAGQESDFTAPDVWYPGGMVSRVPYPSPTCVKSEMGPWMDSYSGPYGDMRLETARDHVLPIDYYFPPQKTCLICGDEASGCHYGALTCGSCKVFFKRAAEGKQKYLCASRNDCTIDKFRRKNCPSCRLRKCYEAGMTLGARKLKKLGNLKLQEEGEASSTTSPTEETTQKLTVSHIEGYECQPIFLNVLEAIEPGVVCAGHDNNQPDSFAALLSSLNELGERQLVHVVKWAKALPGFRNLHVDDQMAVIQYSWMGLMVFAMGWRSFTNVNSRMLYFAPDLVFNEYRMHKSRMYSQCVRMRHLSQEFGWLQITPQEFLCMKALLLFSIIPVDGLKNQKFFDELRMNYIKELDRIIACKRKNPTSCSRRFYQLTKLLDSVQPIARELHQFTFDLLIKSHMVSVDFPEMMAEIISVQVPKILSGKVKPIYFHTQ

With `CC(=O)Oc1ccc(C)cc1`, the Potency entry in assay [1], in assay [3], in assay [4], in assay [5], in [6] and in [8] was “inactive” in each case. The Potency result in assay [9], in assay [10], in assay [11], in [13], in [15] and in assay [16] was “inactive” throughout. Besides, the result in assay [2], in assay [7], in assay [12], in [14] and in assay [17] was inactive.

For `C=CC(=O)OCCC(=O)O`, the Potency result in assay [1], in [3], in [18], in [19], in assay [4] and in assay [6] was “inactive” throughout. For the same molecule, the Potency entry in assay [8], in assay [9], in assay [11] and in assay [16] was “inactive” each time. For the same molecule, the call in assay [2], in assay [7], in assay [14] and in assay [17] was inactive.

Turning to `O=S(=O)(O)c1ccc(N=Nc2c(O)ccc3cc(S(=O)(=O)O)ccc23)cc1`, the Potency result in assay [1], in [3], in assay [18], in [19], in assay [5] and in assay [6] was “inactive” throughout. Also, in assay [11], the Potency entry is “inactive”. Moreover, the call in [2], in [7], in assay [14] and in assay [17] was inactive. Besides, the Potency was 30.8 µM (active) and 27.3 µM (active) in [8]; 54.7 µM (active) and 27.3 µM (active) in [9]; 30.8 µM (active) and 30.6 µM (active) in [15]; 27.4 µM (active) and 27.3 µM (active) in assay [16].

`COC(=O)c1cccnc1`: the Potency result in [1], in assay [3], in assay [19], in [4], in assay [5] and in assay [6] was “inactive” in each case. Besides, the Potency entry in assay [8], in assay [9], in assay [10], in assay [13], in assay [15] and in assay [16] was “inactive” in each case. In addition, the call in assay [2], in assay [7], in assay [12], in assay [14] and in [17] was inactive.

Turning to `COc1ccc([N+](=O)[O-])cc1N`, the Potency entry in assay [1], in [3], in [18], in assay [19], in [4] and in [6] was “inactive” each time. Moreover, the Potency entry in [8], in assay [9], in assay [11], in assay [13], in [15] and in assay [16] was “inactive” in each case. The outcome in assay [2], in [7], in assay [14] and in assay [17] was inactive.

As to `C=CC[N+](C)(C)CC=C`, the Potency result in assay [1], in assay [3], in [19], in assay [4], in assay [6] and in assay [8] was “inactive” in each case. Also, the Potency result in assay [9], in assay [15] and in assay [16] was “inactive” each time. In addition, the molecule was called inactive in assay [2], in assay [7], in [14] and in [17].

Turning to `CN(C)c1ccc(Cc2ccc(N(C)C)cc2)cc1`, the Potency entry in assay [1], in [3], in [18], in assay [5], in assay [6] and in [8] was “inactive” in each case. The Potency entry in [9], in assay [13], in assay [15] and in [16] was “inactive” each time. Besides, the molecule was called inactive in [2], in [7], in [14] and in [17]. Besides, in assay [19], the Potency was 22 µM (active) and 21.9 µM (active).

On to `CN(C)c1ccc(O)c2c1C[C@H]1C[C@H]3[C@H](N(C)C)C(=O)C(C(N)=O)=C(O)[C@@]3(O)C(=O)C1=C2O`, for which the Potency result in assay [1], in [3], in [18], in assay [4], in [5] and in assay [6] was “inactive” throughout. In addition, the Potency entry in [8], in assay [9], in assay [11], in [15] and in assay [16] was “inactive” throughout. In addition, the call in [2], in assay [7], in assay [12], in [14] and in assay [17] was inactive.
